“And” between values parts separate entries of the source, which are not always exact repeats. Identical values can stand only once. Among all 73,000 compounds or so, about 1,800 (2.5%) were called active. Where a call stands in place of a potency, no number is given. About 13% were inconclusive and are not listed. Calls come from the whole dose curve; as a rule, active = well fitted activation curve with a large enough effect; inconclusive = small, poorly fitted or top-dose-only effect; inactive = no such curve, though single readings can be large or run the other way. For the sample, actives were picked, then their nearest neighbours and some compounds at random. Some compounds were tested as several samples or in several runs, with calls that do not always agree.
Experiment: qHTS Assay for Agonists of the Thyroid Stimulating Hormone Receptor: Activators of Intracellular cAMP Concentrations in Parental HEK 293; note: nearly all actives have a fitted effect of over 55% in size
Settings: parental HEK293 CNG cAMP sensor, membrane potential fluorescence; series mostly up to 57.1 µM
Text: NIH Chemical Genomics Center [NCGC]
NIH Molecular Libraries Screening Centers Network [MLSCN]
PI Name: Dr. Marvin Gershengorn
This cell based assay utilized a cyclic nucleotide gated ion channel (CNG) as a biosensor for cAMP induction. HEK 293 cells stably expressing the modified CNG were purchased from BD biosciences (http://www.atto.com/products/actone/features_benefits.shtml) . Stimulation of cAMP production causes the CNG to open and subsequent membrane depolarization to occur. A fluorescent membrane potential dye (BD biosciences) was utilized to detect cAMP stimulation in cells.
The cells were maintained in DMEM medium (Invitrogen) containing 10 % FBS (Hyclone), 100 units/ml Penicillin, 100 ug/ml Streptomycin (Invitrogen), and 250 ug/ml Geneticin (Invitrogen) and 1 ug/ml Puromycin (Invitrogen) at 37C in 5% CO2. This assay was used as a counterscreen to "qHTS Assay for Agonists of the Thyroid Stimulating Hormone Receptor", to control for compounds signaling through endogenous receptors and other targets of HEK 293 cells.
NCGC Assay Protocol Summary:
High Throughput Screening. Freshly passaged cells were dispensed into 1536-well assay plates at 4 ul/well in DMEM containing phenol red (Invitrogen), 10% FCS (Hyclone), and 100 units/ml Penicillin, 100 ug/ml Streptomycin (Invitrogen) and incubated at 37 C with 5% CO2 for 20 to 36 hrs before the robotic screening. The screen was initiated by addition of 4 ul/well membrane potential dye containing 100 uM RO 20-1724 (Sigma Aldrich), followed by 60 min incubation at room temperature to allow for dye equilibration across the cell membrane. 23 nl/well compound or control was then added to the assay plates, which were incubated for additional 30 min before reading a Envision fluorescence plate reader (Perkin Elmer) in bottom-read mode for fluorescence intensity (emission at 590 nm).
Keywords: cAMP, CNG Ion Channel, quantitative high throughput screening, qHTS, HTS, probe identification, CNG, cAMP, cyclic nucleotide gated ion channel PubChem
Potency is the fitted concentration of half-maximal effect.

| Compound | Potency |
| --- | --- |
| c1ccc(C2NCc3ccccc3-n3cccc32)cc1 (stereo not given) | 25.1 µM (active) |
| O=C1C2(Cl)C3(Cl)C4(Cl)C(Cl)(Cl)C5(Cl)C3(Cl)C1(Cl)C5(Cl)C24Cl (stereo not given) | inactive |
| C[C@@]1([C@@H](NP(=O)(c2ccccc2)c2ccccc2)c2ccccc2)C[C@H]1CCO | 15.8 µM (active) |
| CC(C)(c1ccccc1)c1ccc(O)cc1 | inactive |
| Fc1ccc(C(OCCN2CCN(C/C=C\c3ccccc3)CC2)c2ccc(F)cc2)cc1 | inactive |
| ClC(Cl)(Cl)c1ccccc1 | inactive |
| C/C(CCc1c[nH]c2ccccc12)=N\O | inactive |
| CCCCC#N | inactive |
| O=[N+]([O-])c1ccc(Cl)c(Cl)c1 | inactive |
| N#CCCCl | inactive |
| CC(C)(c1ccc(OC[C@@H]2CO2)cc1)c1ccc(OC[C@H]2CO2)cc1 | inactive |
| NCCc1c[nH]c2ccc(O)cc12 | inactive and 31.6 µM (active) |
| CC(C)(C)C(O)(CCc1ccc(Cl)cc1)Cn1cncn1 (stereo not given) | inactive |
| CC(C)CC(C)Nc1ccc(Nc2ccccc2)cc1 (stereo not given) | inactive |
| COc1ccc(C2NCc3ccc4c(c3-n3cccc32)OCO4)cc1OC (stereo not given) | inactive |
